Screening data as filed in PubChem.
Most compounds without a hit are left out; they make up all but 2.3% or so of the library.
Tau ThT inhib: qHTS for Inhibitors of Tau Fibril Formation, Thioflavin T Binding; recombinant tau K18 P301L, heparin-induced fibrillization, ThT fluorescence; Potency, µM (titrated, usually from 57.4 µM), for inactives: at the highest dose activity, negative = inhibition, usual class: inhibitors; 270,000 compounds, 2.1% hits; AID 1460, 2008; also: potency is read from the fitted curve at half-maximal effect; nearly all actives have a fitted effect of over 55% in size
Target sequence (P10636 561-689 P618L limits assumed): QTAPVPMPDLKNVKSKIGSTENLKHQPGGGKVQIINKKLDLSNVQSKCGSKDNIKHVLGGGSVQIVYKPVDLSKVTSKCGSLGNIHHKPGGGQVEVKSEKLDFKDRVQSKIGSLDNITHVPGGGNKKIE
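Heparin-induced (20 uM) aggregation of recombinant human K18 P301L tau, 15 uM unlabeled with 0.24 uM labeled, pH 7 acetate buffer, 6 hr at 37 C with compound. Fibrils quantified by 30 uM ThT fluorescence after 1 hr ambient incubation.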
Tau FP inhib: qHTS for Inhibitors of Tau Fibril Formation, Fluorescence Polarization; 280,000 compounds, 0.39% hits; K18 P301L tau heparin fibrillization, Alexa594 FP, 6 h; Microtubule-associated protein tau (Homo sapiens), P10636; Potency, µM (series often up to 57.7 µM), for inactives: at the highest dose activity, negative = inhibition, actives largely listed as inhibitors; also: potency is read from the fitted curve at half-maximal effect; nearly all actives have a fitted effect of over 55% in size
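FP of Alexa 594-tau after heparin (20 uM) induction. Substrate: human K18 P301L, 15 uM unlabeled, 0.24 uM labeled. Buffer 100 mM sodium acetate pH 7. 6 hr, 37 C.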
FBPA coupling cs: qHTS Assay for Inhibitors of Fructose-1,6-bisphosphate Aldolase from Giardia Lamblia: Coupling assay counterscreen; coupling enzyme system counterscreen, AmpLite Red fluorescence; activity change, negative = inhibition, % at 58.2 µM, hits read low; 290,000 compounds, 0.67% hits; AID 2472, 2010; in the data active = activity change below about -30%
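Counterscreen of the coupled detection system alone, without aldolase: glyceraldehyde-3-phosphate coupling enzymes plus AmpLite Red readout. Compounds at 57.5 uM final, 10 min RT preincubation, 20 min RT reaction, fluorescence 525/598 nm.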
USP1 inh: Inhibitors of USP1/UAF1: Primary Screen; Ubiquitin carboxyl-terminal hydrolase 1 (Homo sapiens), O94782; recombinant USP1/UAF1, Ub-Rhodamine cleavage fluorescence; Potency, µM (doses to about 57.1 µM), without a hit: top-dose activity change, negative = inhibition, hits mostly inhibitors; 390,000 compounds, 0.23% hits; also: potency is read from the fitted curve at half-maximal effect; nearly all actives have a fitted effect of over 60% in size
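In this screen, compounds sit with the deubiquitinase complex (1nM) for 15 min at room temperature before Ub-Rho is added at 150nM final. Fluorescence rise is then followed for 6 reads every 60 seconds.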
Tau fluor counter: Counterscreen qHTS for Inhibitors of Tau Fibril Formation, Fluorescence Polarization; tau K18 P301L Alexa594 fluorescence, heparin fibrillization; Potency, µM (highest dose often 57.7 µM), without a hit: at the top dose activity change, negative = decrease; 280,000 compounds, 0.93% hits; AID 1463, 2008; also: potency is read from the fitted curve at half-maximal effect; nearly all actives have a fitted effect of over 55% in size
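Human tau K18 P301L (15 uM unlabeled, 0.24 uM Alexa 594-labeled) in 100 mM sodium acetate pH 7 with 20 uM heparin, 6 hr at 37 C. ThT 30 uM added, 1 hr ambient; Alexa 594 FP and total fluorescence read at 555/632 nm.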
An asterisk follows results filed as active; ? = inconclusive; . = no result shown; ! = not confirmed by another sample; [ ] = remark or other dose. Unless noted, calls follow the shape of the dose curve; as a rule, active = well fitted curve in the direction sought with a large enough effect; inconclusive = small, poorly fitted or top-dose-only effect, or another doubt; inactive = no such curve, though single readings can be large; an effect the other way counts as inactive or inconclusive. % is scaled to controls: 0 for no effect and ±100 for the full control effect.

SMILES | Tau ThT inhib | Tau FP inhib | FBPA coupling cs | USP1 inh | Tau fluor counter
O=C(O)c1ccc2nc(-c3ccccc3)c(-c3ccccc3)nc2c1 | -2% | -1% | 12 | -17% | 0%
CCN1C(=O)/C(=C2\C=Cc3cc(C)ccc3N2CC)OC1=S | ? | 5% | 2 | -5% | -9%
CCc1cccc(C)c1Nc1c(-c2cccc(O)c2)nc2sccn12 | ? | 15% | . | -23% | 18µM*[quencher]
CC(=O)NCCN=C(C)c1sc2ccccc2c1O | ? | 8% | 1 | -7% | -14%
O=[N+]([O-])c1ccc(O)c(-c2nc(-c3ccccc3)c(-c3cccs3)[nH]2)c1 | 20µM* | -20% | 1 | -12% | 11µM*[quencher]
COc1ccc(-n2c(C)cc(/C=C3\SC(=S)NC3=O)c2C)cc1 | ? | -8% | 1 | -5% | -27%
Cc1ccc(Oc2cc(NC(=O)CCCn3nc([N+](=O)[O-])c(Cl)c3C)cc([N+](=O)[O-])c2)cc1 | -8% | 4% | 0 | -5% | 7.9µM*[quencher]
CCOc1ccccc1NC(=O)Cn1c(=O)n(Cc2nc(C)no2)c(=O)c2ccccc21 | 9% | -5% | . | -11% | 2%
CCOC(=O)c1c(N)sc2c1CCSC2 | 25µM* | -14% | 1 | 5% | ?
Clc1nnc(N/N=C/c2ccccc2)c2ccccc12 | ? | ? | 1 | 0% | ?
O=C(CC1Nc2ccccc2NC1=O)Nc1cc(Cl)cc(Cl)c1 (stereo not drawn) | ? | 8% | -2 | ? | 14µM*[quencher]
Cc1noc(NS(=O)(=O)c2ccc(N/C=C\C(=O)c3cccc4ccccc34)cc2)c1C | 10µM* | -5% | 11 | -10% | -16%
COC(=O)c1ccc(NC(=O)C(c2ccccc2)N2Cc3ccccc3C2=O)cc1 (stereo not drawn) | -1% | 4% | . | -19% | -18%
C=CCn1c(NC(=O)c2ccccc2Cl)c(C#N)c2nc3ccccc3nc21 | ? | ? | -52* | 16µM* | -25%
COc1cc(-c2nc(Cc3c(F)cccc3Cl)no2)cc(OC)c1OC | ? | -14% | 0 | -7% | 16µM*[quencher]
C1=C(c2ccc(-c3ccccc3)cc2)Nc2ncnn2C1c1ccco1 (stereo not drawn) | -5% | -4% | 6 | 14µM* | -18%
Cc1c(C(=O)Nc2nc(-c3ccc(F)cc3)ns2)oc2ccc(Cl)cc12 | -7% | -12% | . | ? | -3%
FC(F)(F)c1ccc2c(c1)NCC1CCCN21 (stereo not drawn) | ? | -17% | -3 | -13% | ?
CCCCNS(=O)(=O)c1ccc2nc(SCC(=O)Nc3cccc(F)c3)[nH]c2c1 | -7% | -13% | 0 | -19% | -29%
NS(=O)(=O)c1ccc(-c2ccc(/C=N/NC(=O)c3ccc([N+](=O)[O-])cc3)o2)cc1 | ? | 3% | 2 | -1% | -22%
COc1cc2ccccc2cc1C(=O)Nc1ccc2oc(-c3ccccc3)nc2c1 | 9% | 1% | . | -5% | -12%
c1ccc(-c2nc(-c3cccs3)[nH]c2-c2ccccc2)cc1 | 7% | 0% | 0 | -17% | ?
CCOc1cccc(/C=C2\NC(=S)N(c3ccccc3)C2=O)c1O | 14µM* | 5% | -9 | -22% | ?
CCOc1ccc(NS(=O)(=O)c2ccc3[nH]cc(C(=O)N(C)Cc4ccccc4)c(=O)c3c2)cc1 | -9% | -2% | . | ? | -18%
CCOc1ccc(CNc2ccc(CNc3ncn[nH]3)cc2)cc1 | ? | 9% | 1 | -20% | -29%
SMILES | Tau ThT inhib | Tau FP inhib | FBPA coupling cs | USP1 inh | Tau fluor counter
O=S(=O)(NN1CCOCC1)c1ccc(Cl)s1 | ? | ? | -6 | -9% | -5%
COc1cc(C=c2c3ccccc3n3c2cc(-c2ccccc2)[n+]3C)cc(OC)c1OC | . | . | . | 2.2µM* | .
CSc1nsc(/C=C/Nc2ccc(Cl)cc2)c1C#N | 16µM* | -8% | -9 | ? | ?
COc1cccc(CNc2ccc(N3CCCCC3)cc2)c1OC | 14µM* | ? | -34* | ? | ?
CCOC(=O)c1c(C)oc2c1c(CN1CCN(C(=O)OCC)CC1)c(O)c1ccccc12 | ? | ? | -23 | -13% | ?
COc1ccc(Nc2cc(C(=O)NCCCN3CCOCC3)c3ccccc3n2)cc1 | . | . | . | -30% | .
Cc1ccc(S(=O)(=O)c2nc(C(C)(C)C)oc2N2CCOCC2)cc1 | ? | 40µM* | 7 | -14% | -16%
CC1=CC(C)(C)Nc2ccc(OS(=O)(=O)c3ccc(C)cc3)cc21 | 8.9µM* | ? | -9 | -20% | 5µM*[quencher]
Cc1nn(-c2ccc(Cl)cc2)c2nc(-c3cccnc3)cc(C(F)(F)F)c12 | -12% | 2% | . | -21% | -4%
COc1ccc(Oc2cn[nH]c2-c2ccc(OCC(=O)NN)cc2O)cc1 | . | . | 0 | -24% | .
CC(C)CC(=NNC(=O)c1ccncc1)c1cc(Cl)ccc1O | . | . | . | 28µM* | .
COc1ccc2[nH]c3c4c(ccc3c2c1)C(=O)C=CC4=O | 3.5µM* | 11µM* | -38* | ? | 2µM*[quencher]
CC1(OC(=O)CCc2ccccc2)C(=O)C=C2C=C(c3ccc(C#N)cc3)N(CCN3CCOCC3)C=C2C1=O (stereo not drawn) | ? | ? | -31*! | ? | 1%[11.6 µM]
CCOc1ccc2[nH]c(=O)c(CN(Cc3ccco3)C(CC)c3nnnn3Cc3ccccc3)cc2c1 (stereo not drawn) | 25µM* | ? | -4 | -23% | -12%
Cc1ncc(/C=C2\C(=O)Nc3ccccc32)[nH]1 | 16µM* | 1% | 5 | -3% | -12%
CCOC(CNC(=O)c1ccc(N2CCc3ccccc32)c([N+](=O)[O-])c1)OCC | 13µM* | ? | -7 | -15% | ?
COCCCNC(=O)c1ccc2c(c1)nc1n2CCCCC1 | 1% | -5% | . | ? | -1%
COc1ccc2nc(N3C(=O)/C(=C/c4ccc(Cl)cc4)NC3=S)sc2c1 | 1.1µM* | 0% | 4 | -12% | -11%
COc1ccc2nc(SCC(=O)N3CCCCCC3)c(C#N)cc2c1 | ? | 8% | -3 | -28% | -22%
CC/C=C\C/C=C\C/C=C\C/C=C\C/C=C\CCCCCC(=O)O | -3% | 2% | 0 | . | -1%
Oc1cccc(Nc2nc(O)c(/C=C3\C=Nc4ccccc43)s2)c1 | 4µM* | 13% | 0 | -11% | 11µM*[quencher]
CC1CCN(c2ccc(C(=O)Nc3ccc4c(c3)OCO4)cc2[N+](=O)[O-])CC1 | 4µM* | 11% | -10 | -22% | ?
